Shown are actives, neighbours in structure and some others; about 3.7% of the full set was active somewhere.
MITF TRPM1 HTS = MITF TRPM1 promoter activation in melanoma cells; SK-MEL-5 TRPM1-promoter luciferase, 24 h; % of positive control, neutral wells = 0; activation, % at 12.5 µM; 0.75% of 300,000 active; AID 588334;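 active = mean activation of at least 80% with every replicate also reaching 80%; inconclusive = mean reaches 80% but some replicate falls short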;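 note: 0% = neutral control wells and 100% = parthenolide positive control wells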
AF4-AF9 inh = MLL-AF4/AF9 protein interaction inhibition | P42568 | AlphaScreen, biotin-AF4 peptide binding to FLAG-AF9 | inhibition, % at 10 µM | 0.47% of 350,000 active | AID 651704;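 active = every replicate reaching a set inhibition limit, whatever the replicate mean, cut at about 25% in these data; inconclusive = mean inhibition reaches that limit but some replicates miss it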;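 note: 0% = plate neutral control median and 100% = total signal loss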
Target sequence (P42568 whole entry, looked up): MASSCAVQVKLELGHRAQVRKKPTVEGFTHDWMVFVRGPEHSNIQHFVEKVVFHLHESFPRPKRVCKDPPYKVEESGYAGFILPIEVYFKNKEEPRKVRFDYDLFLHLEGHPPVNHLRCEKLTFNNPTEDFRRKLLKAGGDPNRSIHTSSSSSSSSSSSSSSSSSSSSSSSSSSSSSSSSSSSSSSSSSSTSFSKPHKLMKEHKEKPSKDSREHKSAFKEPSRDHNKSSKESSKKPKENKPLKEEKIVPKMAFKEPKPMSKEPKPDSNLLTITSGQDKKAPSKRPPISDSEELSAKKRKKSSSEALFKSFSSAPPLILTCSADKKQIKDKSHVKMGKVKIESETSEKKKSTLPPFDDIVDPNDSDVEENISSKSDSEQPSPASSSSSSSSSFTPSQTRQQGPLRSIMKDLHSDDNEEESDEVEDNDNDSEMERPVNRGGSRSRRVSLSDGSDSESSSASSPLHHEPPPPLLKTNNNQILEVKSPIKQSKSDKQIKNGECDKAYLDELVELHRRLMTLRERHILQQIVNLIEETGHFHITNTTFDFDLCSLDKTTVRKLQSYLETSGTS
esBAF inh = blocks esBAF chromatin remodeling in mouse ES cells | AID 602393 | 2% of 350,000 active | Bmi1-luciferase knock-in reporter, 24 h; 100% = twice the neutral-well signal | reporter increase, % at 12.5 µM; in the data active = activation above about 40%; inconclusive = no clear call, values can overlap the other calls;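 note: 0% = median of the plate's neutral control wells and 100% = double that signal; a rise in the Bmi1 reporter signal indicates esBAF inhibition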
rRNA inh HTS = selective bacterial rRNA inhibition in E. coli; E. coli WT GFP vs humanized-ribosome RFP mutants, fluorescence, 24 h; active compounds read low; DMSO median 0, no signal -100; GFP signal change (wild-type ribosome), % (no concentration beside the values); 1.6% of 350,000 active;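 active = significant combined selectivity score with lowered wild-type GFP, culture density cut under 30%, mutant RFP and density less affected; inactive = any of these conditions unmet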
Wnt act = Wnt/beta-catenin pathway activation | Wnt/beta-catenin reporter cell assay, activator, plate reader | activation, % at 9.35 µM | 1.2% of 300,000 active | AID 743398; in the data active = activation above about 30%, passing the limit was not always enough; inconclusive = no clear call, values can overlap the other calls;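 note: 0% = neutral control wells and 100% = positive control wells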
An asterisk follows results filed as active; ? = inconclusive; · = no result shown.

SMILES	MITF TRPM1 HTS	AF4-AF9 inh	esBAF inh	rRNA inh HTS	Wnt act
COc1ccc(-c2cn3cccc(C)c3n2)cc1Br	50	·	99*	·	35*
O=C(NCCc1c[nH]c2ccccc12)C(=O)NCC1OCCCN1S(=O)(=O)c1ccc(F)cc1 (stereo not drawn)	-5	2	·	-18*	-4
COc1ccc(OC)c(NC(=O)C2CCN(S(=O)(=O)c3ccc4c(c3)OCCO4)CC2)c1	-18	-2	0	3	-3
C[C@@H]1CN([C@@H](C)CO)C(=O)c2cc(N(C)C)ccc2O[C@@H](C)CCCCO[C@@H]1CN(C)Cc1ccc(C(F)(F)F)cc1	·	39*	1	-5	·
Cc1ccc(-n2cc(CN3CCNC(=O)CC3)c(-c3cccc(C)c3)n2)cc1	20	7	9	-57	·
CCOC(=O)c1cc2c(=O)[nH]ccc2nc1C	-12	·	5	·	·
Cc1ccc(C2=NN3C(C(=O)c4ccccc4)Oc4ccccc4C3C2)cc1 (stereo not drawn)	·	·	68*	·	43*
CC1(C)C2CCC(C2)C1(C)NC(=O)CN1CCOCC1 (stereo not drawn)	-7	·	-12	·	·
CC1CCN(C(=O)Cn2nnc(-c3cccs3)n2)CC1	38	-5	48*	4	5
COc1cccc(NC(=O)c2ccccc2-c2ccccc2C(=O)O)c1	·	0	-4	-5	0
Cc1noc(C)c1NC(=O)Nc1cccc2c1O[C@@H](CN(C)Cc1ccc(C(F)(F)F)cc1)[C@@H](C)CN([C@H](C)CO)C2=O	·	-1	-5	4	·
COCCOn1c(SCCOC)nc2ccccc2c1=O	·	-2	1	12	4
Nc1cc(Nc2ccc(Br)cc2)nc(N)n1	?	·	·	-44*	39*
O=C(Nc1ccc(NC(=O)C2CC2)cn1)c1ccccc1	-4	-1	-27	2	15
CC1CCCN(C2=C(NS(=O)(=O)c3ccc(Cl)cc3)C(=O)c3ccccc3C2=O)C1 (stereo not drawn)	-22	-4	·	-24	-5
Cc1ccc(C(=O)O/N=C(\N)Cc2cccs2)c(Cl)c1	117*	·	·	·	·
Cc1ccc(C(=O)Nc2nc(C(C)(C)C)cs2)s1	68	·	66*	·	·
Cc1ccc(C(=O)N/C(=C\c2ccc(Br)cc2)c2nc(=S)[nH][nH]2)cc1	-12	-1	-10	-25*	-6
O=c1ccnc(Nc2ccc([N+](=O)[O-])cc2)[nH]1	2	4	·	-5	-1
COc1ccc2c3c([nH]c2c1)[C@H](CO)N(C(=O)Nc1cccc(F)c1)CC31CN(CC2CCOCC2)C1	·	0	·	-2	·
COc1ccc(NS(=O)(=O)c2csc(C(=O)Nc3ccccc3)c2)cc1	-3	3	4	-43	·
COc1ccc(COc2ccc3ccc(=O)oc3c2)cc1	118*	0	56*	-1	26
COc1ccc(NC(=O)Nc2cccc3c2O[C@@H](CN(C)S(=O)(=O)c2ccc(OC)cc2)[C@H](C)CN([C@H](C)CO)C3=O)cc1	·	1	-1	-3	·
N/C(Cc1nc(-c2ccc(Cl)cc2)cs1)=N/O	·	·	?	-33	37*
O=C(C1CCOCC1)N1CC[C@H]2[C@H](CO)Nc3ccc(-c4ccc(F)cc4)cc3[C@H]21	·	13	-2	-3	·
SMILES	MITF TRPM1 HTS	AF4-AF9 inh	esBAF inh	rRNA inh HTS	Wnt act
CC(=O)c1ccc(OCc2cc(=O)n3ccsc3n2)cc1	48	·	·	·	11
Oc1ccc(Cl)cc1CNc1nccs1	·	10	-1	-12	45*
O=C(Nc1ccc(Br)c(C(F)(F)F)c1)c1ccccc1	30	-9	·	-26	0
Fc1cccc(NCc2cn3ccccc3n2)c1	·	·	60*	·	·
Cc1cc(NC(=O)c2cc(-c3cccs3)on2)no1	12	3	·	11	-1
CCCC1c2ccc(C)n2CCN1C(=O)Nc1ccccc1Cl (stereo not drawn)	48	·	63*	·	·
CCOc1ccc(CNC(=O)Nc2ccccc2)cc1	65	0	47*	2	11
NC(=O)c1ccsc1NC(=O)c1ccc(S(=O)(=O)N2CCCCC2)cc1	·	8	100*	-11	10
CC(=O)c1c(C)[nH]c(C(=O)Nc2ccc(Cl)cc2F)c1C	75	2	28	12	20
CC(C)(C)c1csc(NC(=O)c2ccc(Cl)s2)n1	38	·	94*	·	·
COC(=O)c1ccc(Sc2nnnn2-c2ccccc2)c([N+](=O)[O-])c1	-52	·	46*	·	-16
Cc1cccc(S(=O)(=O)N2C[C@@H](O)COC[C@H]3O[C@@H](CC(=O)Nc4ccc(-c5ccccc5)cc4)CC[C@@H]32)c1	·	·	2	3	·
O=C(Nc1ccc2ccccc2c1)c1cccc([N+](=O)[O-])c1	98*	2	86*	2	29
c1ccc(-c2cnc(-c3ccccn3)nn2)cc1	49	3	-15	8	46*
COc1ccc(OC)c(C(O)c2ncc(-c3ccccc3Cl)[nH]2)c1 (stereo not drawn)	·	0	3	-1	-2
Cc1cc(NC(=O)CSc2nc3ccccc3cc2C#N)no1	60	-3	34	6	9
CCOc1ccc2[nH]c3c(N4CCN(C(=O)c5ccco5)CC4)ncnc3c2c1	·	0	·	-36*	2
Cn1ccc2c(-c3ccc(CO)cc3)cc3c(c21)C1CCC3C1 (stereo not drawn)	·	1	4	-30*	-1
Cc1ccc(NC(=O)COc2ccccc2[N+](=O)[O-])nc1	0	1	-15	23	54*
CC1=CC(C)(C)n2c(O)c(N=N)c3c(C)c(C)cc1c32	3	15	1	-12	-11
O=C(Nc1cc(F)ccc1F)N1CC(=O)N2[C@@H](CO)[C@@H](c3ccc(C#CC4CCCC4)cc3)[C@@H]2C1	·	0	·	-10	·
COc1ccc(Br)c(C(=O)OCc2cc(=O)oc3cc(C)ccc23)c1	62	0	24	5	-4
COc1ccc(/C=N/Nc2ccc([N+](=O)[O-])cc2)cc1Cn1cc([N+](=O)[O-])cn1	10	·	18	·	·
O=C(Nc1ccc(N2CCOCC2)cc1)c1ccc2ncsc2c1	-3	-2	27	-7	8
CC(c1ccccc1)c1nnc(NC(=O)Nc2ccccc2)s1 (stereo not drawn)	-11	2	8	-5	0
SMILES	MITF TRPM1 HTS	AF4-AF9 inh	esBAF inh	rRNA inh HTS	Wnt act
O=C(O)CCC(=O)N1N=C(c2cccs2)CC1c1cccc([N+](=O)[O-])c1 (stereo not drawn)	-10	-1	-6	7	3
N/C(=N\OC(=O)C12CC3CC(CC(C3)C1)C2)c1ccccn1	98*	·	75*	·	·
COc1ccc(/C=C/C(=O)c2ccc(Cl)s2)cc1O	·	·	56*	·	·
Cc1ccc(C)c(N2CCN(C(=O)c3ccc(Cn4c(=S)[nH]c5ccc(N6CCOCC6)cc5c4=O)cc3)CC2)c1	13	1	·	6	4
CCOC(=O)/C(C#N)=C/Nc1ccccc1OC	117*	·	47*	·	·
O=C(N/N=C/c1c[nH]c2ccccc12)c1cc(-c2ccc(-c3ccccc3)cc2)n[nH]1	·	·	-5	·	·
CCCCNS(=O)(=O)c1ccc2nc(SCC(N)=O)[nH]c2c1	-1	1	-7	11	1
CSc1ncnc2c1ncn2CCCNCc1ccccc1	·	-2	4	11	-3
